Results reported in PubChem BioAssay (NCI).
About 83,000 compounds went through this panel and 20% of them were active in at least one assay; those are over-represented in the sample as a whole.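 The endpoint reported here, percent growth, reads 100 for growth as untreated, 0 for no net growth and -100 for all cells dead.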 Unmarked numbers belong to inactive results. Active and inactive are the calls of the source. The calls were made as follows: active = growth percent below 10; inactive = the rest.

Each molecule was assayed on MDA-MB-468 breast (assay: NCI-60 one-dose screen, 48 h (100 = growth as untreated, 0 = no growth, -100 = all killed)). Settings: 10 µM unless noted.
COc1ccc(OC)c(/C=C/C(=O)N/N=C/c2ccccc2)c1 was tested, and the growth was 28.1%.
For Cc1cc(-c2ccccc2)cc(SC#N)[n+]1[O-], the growth was 34.8%.
CC(C)NC(=O)c1cc(-c2ccc(NC(=O)Nc3ccc(F)c(C(F)(F)F)c3)cc2)nc2cccnc12 was tested, and the growth was 81.4%.
CCN(C(=O)CN1CCN(c2cc3c(cc2F)c(=O)c(C(=O)O)cn3CC)CC1)c1nc(-c2ccccc2)cs1 was tested, and the growth was -7.7% (active).
In the case of COc1ccc(Cl)cc1NC(N)=S, the growth is reported as 101%.
With CCc1nc2cc(/C=C/C(=O)NO)ccc2c(=O)n1CCc1ccc(F)cc1 the growth was -11.6% (active).
COc1ccc(C2CC(c3cccc(Nc4ccncc4)c3)=NN2c2ccc(Cl)cc2)cc1 (stereo not drawn) showed a growth of 45.3%.
N#CC[C@H](C1CCCC1)n1cc(-c2ncnc3[nH]ccc23)cn1 was tested, and the growth was 71.3%.
Work on Cc1[nH]c2ncnc(Oc3ccc(NC(=O)Nc4ccc(Cl)c(C(F)(F)F)c4)cc3)c2c1C yielded a growth of 69.5%.
Work on COc1cc(/C=C2\C(=O)N(c3c(Cl)cccc3Cl)c3ccccc32)cc(OC)c1OCCCCCCn1c2ccccc2c(=O)c2ccccc21 yielded a growth of 108%.
Work on Cc1cn(C2CC(F)C(CO)O2)c(=O)[nH]c1=O (stereo not drawn) yielded a growth of 90.7%.
C[C@H]1[C@H](C)CC[C@]2(C(=O)OCCCC[P+](c3ccccc3)(c3ccccc3)c3ccccc3)CC[C@]3(C)C(=CC[C@@H]4[C@@]5(C)CC[C@H](OC(=O)C(Cl)Cl)C(C)(C)[C@@H]5CC[C@]43C)[C@H]12 was tested, and the growth was -70.3% (active).
C=CCSC(CC)(CC)C(=O)NC was tested, and the growth was 99.3%.
